This experiment can be described thus: NCI Yeast Anticancer Drug Screen. Data for the mlh1 rad18 strain (AID 175). The settings on record: S. cerevisiae mlh1 rad18 strain growth inhibition, stronger effect = higher value. As to the method:
Growth inhibition of yeast strains with defined genetic alterations is measured as a screen for potential anti-cancer activity. Selected strains with alterations in DNA damage repair or cell cycle control were exposed to compounds and growth inhibition was measured relative to vehicle treated controls. The strain used in this assay is mlh1 rad18

Setting [1] is: at 5.0 µM (retest, dose inferred, filed as 0.5).
Where [2] appears, read: at 50.0 µM (retest, dose inferred, filed as 5.0).

This note sets out measurements from PubChem BioAssay (NCI).

The panel holds about 79,000 compounds, 15% with a hit somewhere; the sample as a whole holds those more often. A number with no mark means an inactive call. The source made the active and inactive calls. Rule as the data show it: active = growth inhibition above about 70%; inactive = the rest.

As for `O=c1cc(Cl)c(Cl)nn1-c1ccccc1`, the growth inhibition is, setting by setting: under setting [1], 2%; under setting [2], 86% (active); (at 50.0 µM) 41.2%.

`CCc1cc(CC)c(-c2ccco2)c(COC(=O)NC)c1`: the growth inhibition by setting is: under setting [1], -1%; under setting [2], 86% (active); (at 50.0 µM) 96.3% (active).

For `O=C(CCCl)Nc1ccc(CCC(=O)c2ccccc2NC(=O)CCCl)cc1`, the growth inhibition under setting [1] was -11%, the growth inhibition under setting [2] is -6% and the growth inhibition (at 50.0 µM) was 54.3%.

`Cc1ccc(/C=C2\CCCC(CN(C)C)C2=O)cc1` (configuration not stated): the growth inhibition by setting is: under setting [1], -13%; under setting [2], 96% (active); (at 50.0 µM) 52.4%.

Consider `CN(C)CCC1(C2=CCCC2)CC/C(=C\c2ccc(Cl)cc2)C1=O` (configuration not stated), for which the growth inhibition under setting [1] was 33%, the growth inhibition under setting [2] was 97% (active) and the growth inhibition (at 50.0 µM) was 87.5% (active).

Take `COc1ccc2c(c1)CCc1c(CO)c(COC(=O)NC(C)C)n(C)c1-2`: the growth inhibition under setting [1] was 59%, the growth inhibition under setting [2] was 93% (active) and the growth inhibition (at 50.0 µM) was 88.8% (active).

Consider `COc1cccc2c1OC(c1cccc3ccccc13)C([N+](=O)[O-])=C2` (configuration not stated), for which the growth inhibition runs as follows: under setting [1], 49%; under setting [2], 81% (active); (at 50.0 µM) 58.8%.

Turning to `COc1ccc(/C=N/NS(=O)(=O)c2ccc(C)cc2)cc1`, the growth inhibition was 46% under setting [1], 98% (active) under setting [2] and 97.3% (active) (at 50.0 µM).

Turning to `COc1ccc(OC)c(NC(=O)CCCC(=O)CC(=O)c2cccnc2)c1`, the growth inhibition was 63% under setting [1], 63% under setting [2] and -8.55% (at 50.0 µM).

As to `NNC(=S)N/N=C(/C(=O)Nc1ccc(Cl)c(Cl)c1)C(C1OC(=O)c2ccccc21)[N+](=O)[O-]` (configuration not stated), the growth inhibition under setting [1] was 20%, the growth inhibition under setting [2] is 44% and the growth inhibition (at 50.0 µM) was 29.8%.

For the molecule `c1ccc2c(c1)OCC(CN1CCN(CC3COc4ccccc4O3)CC1)O2` (configuration not stated), the growth inhibition by setting is: under setting [1], 47%; under setting [2], 60%; (at 50.0 µM) 81.2% (active).

Turning to `Cc1cc(Cl)c(O)c(-c2cc(-c3ccccc3O)c(C#N)c(N)n2)c1`, the growth inhibition reads like this: under setting [1], -23%; under setting [2], 87% (active); (at 50.0 µM) 55%.

Turning to `c1ccc(C(CNCCN2CCCCCC2)C2CCCCC2)cc1` (configuration not stated), the growth inhibition is 18% under setting [1], 23% under setting [2] and 87.2% (active) (at 50.0 µM).

`CCCCCCCCCCCCS`: the growth inhibition is 3% under setting [1], 6% under setting [2] and -30.9% (at 50.0 µM).
